In PubChem BioAssay (NCI):
The panel holds about 83,000 compounds, 20% with a hit somewhere; the sample as a whole holds those more often.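 48-hour exposure, single concentration, 96-well plates; percent growth endpoint where 0 means no net growth. Active: below 10.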 Activity calls are given as the source filed them.

Assays:
Assay in all cases: NCI-60 one-dose screen, 48 h (100 = growth as untreated, 0 = no growth, -100 = all killed)
Conditions in all cases: 10 µM unless noted
RPMI-8226 leukemia = system: RPMI-8226 leukemia
OVCAR-8 ovarian = system: OVCAR-8 ovarian
OVCAR-5 ovarian = system: OVCAR-5 ovarian
OVCAR-4 ovarian = system: OVCAR-4 ovarian
SK-OV-3 ovarian = system: SK-OV-3 ovarian
IGROV1 ovarian = system: IGROV1 ovarian
OVCAR-3 ovarian = system: OVCAR-3 ovarian
HS 578T breast = system: HS 578T breast
T-47D breast = system: T-47D breast
BT-549 breast = system: BT-549 breast
MDA-MB-435 melanoma = system: MDA-MB-435 melanoma
SW-620 colon = system: SW-620 colon
MCF7 breast = system: MCF7 breast
HCT-116 colon = system: HCT-116 colon
HCC-2998 colon = system: HCC-2998 colon
KM12 colon = system: KM12 colon
NCI/ADR-RES ovarian = system: NCI/ADR-RES ovarian

Measured: growth

Cc1cc(=O)[nH]c(N=Nc2c(O)[nH]c3ccccc23)n1
inactive: RPMI-8226 leukemia 105% | OVCAR-8 ovarian 104% | OVCAR-5 ovarian 105% | OVCAR-4 ovarian 118% | SK-OV-3 ovarian 112% | IGROV1 ovarian 92.8% | OVCAR-3 ovarian 112% | HS 578T breast 122% | T-47D breast 105% | BT-549 breast 99.3% | MDA-MB-435 melanoma 114% | SW-620 colon 110% | MCF7 breast 93.2% | HCT-116 colon 104% | HCC-2998 colon 107% | KM12 colon 108%

CC(=O)N1C(=S)NC(=O)C1Cn1c(-c2ccccc2)nc2ccccc21 (stereo not drawn)
inactive: RPMI-8226 leukemia 97.3% | OVCAR-8 ovarian 102% | OVCAR-5 ovarian 103% | OVCAR-4 ovarian 102% | SK-OV-3 ovarian 94.3% | IGROV1 ovarian 92.5% | OVCAR-3 ovarian 101% | HS 578T breast 96% | T-47D breast 95.3% | BT-549 breast 109% | MDA-MB-435 melanoma 100% | SW-620 colon 103% | MCF7 breast 88.7% | HCC-2998 colon 110% | KM12 colon 100%

CC1=C(SCCC(=O)OC(C[Se]C2=C(C)C(=O)c3ccccc3C2=O)C(=O)NCCCCCC(=O)OCc2ccccc2)C(=O)c2ccccc2C1=O (stereo not drawn)
inactive: RPMI-8226 leukemia 30.2% | OVCAR-8 ovarian 39% | OVCAR-5 ovarian 44.6% | OVCAR-4 ovarian 53.2% | SK-OV-3 ovarian 32.7% | IGROV1 ovarian 25% | OVCAR-3 ovarian 21% | HS 578T breast 34% | BT-549 breast 67.3% | MDA-MB-435 melanoma 25.1% | SW-620 colon 45.7% | MCF7 breast 28.2% | HCC-2998 colon 32% | KM12 colon 19.8%
active: HCT-116 colon 4.77%

CCCCCCCCCCCC(c1ccccc1)[N+](C)(C)C (stereo not drawn)
active: RPMI-8226 leukemia -16.1% | OVCAR-4 ovarian 9.74% | IGROV1 ovarian -60.8% | T-47D breast 2.28% | BT-549 breast -36.3% | MDA-MB-435 melanoma 8.21% | HCT-116 colon 9.83% | KM12 colon -20.7%
inactive: OVCAR-8 ovarian 19.3% | OVCAR-5 ovarian 17.3% | SK-OV-3 ovarian 10.3% | OVCAR-3 ovarian 18.6% | NCI/ADR-RES ovarian 91.7% | SW-620 colon 41.9% | MCF7 breast 16.1%

CCOc1c(C#N)nnc2c(C#N)c(NC(=O)c3ccccc3)nn12
inactive: RPMI-8226 leukemia 111% | OVCAR-8 ovarian 93.8% | OVCAR-5 ovarian 102% | OVCAR-4 ovarian 110% | SK-OV-3 ovarian 97.1% | IGROV1 ovarian 101% | OVCAR-3 ovarian 106% | HS 578T breast 99.8% | NCI/ADR-RES ovarian 100% | BT-549 breast 102% | MDA-MB-435 melanoma 102% | SW-620 colon 102% | MCF7 breast 93.4% | HCT-116 colon 100% | KM12 colon 101%

O=C1Nc2ccccc2/C1=C/c1cn(C(=O)c2ccc(Cl)cc2)c2ccccc12
inactive: RPMI-8226 leukemia 74.5% | OVCAR-8 ovarian 95.1% | OVCAR-5 ovarian 110% | OVCAR-4 ovarian 78.3% | SK-OV-3 ovarian 104% | IGROV1 ovarian 72.7% | OVCAR-3 ovarian 98.7% | HS 578T breast 106% | NCI/ADR-RES ovarian 104% | BT-549 breast 96.4% | MDA-MB-435 melanoma 110% | SW-620 colon 102% | MCF7 breast 59.1% | HCT-116 colon 91.6% | KM12 colon 40.9%

CCc1c2c(nc3ccc(OC(=O)NCc4ccc(B5OC(C)(C)C(C)(C)O5)cc4)cc13)-c1cc3c(c(=O)n1C2)COC(=O)[C@]3(O)CC
active: OVCAR-8 ovarian 4.49% | OVCAR-5 ovarian -12.3% | OVCAR-4 ovarian 6.46% | SK-OV-3 ovarian -1.86% | OVCAR-3 ovarian -24.7% | T-47D breast 4.82% | BT-549 breast 4.12% | MDA-MB-435 melanoma -35.2% | SW-620 colon 8.04% | MCF7 breast 2.39% | HCT-116 colon 2.81% | KM12 colon -5.38%
inactive: RPMI-8226 leukemia 10.1% | IGROV1 ovarian 11% | HS 578T breast 23.4%

COc1cc(C2CC(=O)Nc3c2c(C)nn3-c2nc3ccccc3[nH]2)c(OC)c(OC)c1OC (stereo not drawn)
inactive: RPMI-8226 leukemia 55.1% | OVCAR-8 ovarian 47.4% | OVCAR-5 ovarian 104% | OVCAR-4 ovarian 73.1% | SK-OV-3 ovarian 40% | IGROV1 ovarian 76.9% | OVCAR-3 ovarian 12.2% | HS 578T breast 25.5% | T-47D breast 40.8% | BT-549 breast 52.7% | SW-620 colon 26.7% | MCF7 breast 25.4% | HCT-116 colon 23.5% | HCC-2998 colon 95.2% | KM12 colon 35.1%
active: MDA-MB-435 melanoma -36.4%

c1coc(-c2c3ccc(=[N+]4CCCCC4)cc-3oc3cc(N4CCCCC4)ccc23)c1
active: RPMI-8226 leukemia -42.7% | OVCAR-8 ovarian -61% | OVCAR-5 ovarian -91.8% | OVCAR-4 ovarian -41.9% | SK-OV-3 ovarian -95.2% | IGROV1 ovarian -67.5% | OVCAR-3 ovarian -99.2% | HS 578T breast -35.6% | T-47D breast -50.4% | BT-549 breast -82.8% | SW-620 colon -80% | MCF7 breast -69.7% | HCT-116 colon -95.2% | HCC-2998 colon -96.5% | KM12 colon -93.3%

CCc1ccccc1NC(=O)/C(C#N)=C/c1ccc(OC)cc1
inactive: RPMI-8226 leukemia 91% | OVCAR-8 ovarian 89.5% | OVCAR-5 ovarian 100% | OVCAR-4 ovarian 94.3% | SK-OV-3 ovarian 105% | IGROV1 ovarian 115% | OVCAR-3 ovarian 92.6% | HS 578T breast 92.6% | T-47D breast 88.7% | MDA-MB-435 melanoma 110% | SW-620 colon 94.4% | MCF7 breast 106% | HCT-116 colon 89.1% | HCC-2998 colon 98.1% | KM12 colon 91.4%

CCc1ccccc1-n1c(-c2ccc(Cl)cc2)cc(-c2ccc(OC)cc2)c(C#N)c1=O
inactive: RPMI-8226 leukemia 78.5% | OVCAR-8 ovarian 102% | OVCAR-5 ovarian 94.7% | OVCAR-4 ovarian 90% | SK-OV-3 ovarian 103% | IGROV1 ovarian 80% | OVCAR-3 ovarian 100% | HS 578T breast 98.7% | T-47D breast 92.3% | BT-549 breast 154% | MDA-MB-435 melanoma 89% | SW-620 colon 104% | MCF7 breast 85.6% | HCT-116 colon 94.6% | HCC-2998 colon 109% | KM12 colon 87.7%

COc1ccc(-c2nc3ccc4[nH]ncc4c3c3c2CCCC3)cc1B(O)O
active: HS 578T breast 0.224%
inactive: RPMI-8226 leukemia 47.6% | OVCAR-8 ovarian 56.4% | OVCAR-5 ovarian 90.5% | OVCAR-4 ovarian 74.8% | SK-OV-3 ovarian 14.4% | IGROV1 ovarian 35.6% | OVCAR-3 ovarian 94.8% | T-47D breast 46.9% | BT-549 breast 41.4% | MDA-MB-435 melanoma 32.4% | SW-620 colon 33.4% | MCF7 breast 60.1% | HCT-116 colon 27% | HCC-2998 colon 69.8% | KM12 colon 42.7%

Cc1ccc(N2CCN(C(=S)c3cccs3)CC2)cc1
inactive: RPMI-8226 leukemia 95.6% | OVCAR-8 ovarian 100% | OVCAR-5 ovarian 96.8% | OVCAR-4 ovarian 107% | SK-OV-3 ovarian 106% | IGROV1 ovarian 99.3% | OVCAR-3 ovarian 113% | NCI/ADR-RES ovarian 112% | T-47D breast 86.2% | BT-549 breast 74.2% | MDA-MB-435 melanoma 109% | SW-620 colon 108% | MCF7 breast 89.3% | HCT-116 colon 93.2% | HCC-2998 colon 94.3% | KM12 colon 113%

CCOC(=O)c1c(/C=C/C(=O)O)nc2ccccc2c1/C=C/c1ccccc1
inactive: RPMI-8226 leukemia 10.9% | OVCAR-8 ovarian 31.2% | OVCAR-5 ovarian 57.4% | OVCAR-4 ovarian 60.5% | SK-OV-3 ovarian 93.6% | IGROV1 ovarian 52.1% | OVCAR-3 ovarian 13.3% | HS 578T breast 18.7% | T-47D breast 36.4% | MDA-MB-435 melanoma 21.6% | SW-620 colon 30.1% | MCF7 breast 30.2% | HCT-116 colon 22.4% | HCC-2998 colon 35.1% | KM12 colon 19.7%

CCOC(=O)C/C(C)=N\NC(=O)c1ccncc1
inactive: RPMI-8226 leukemia 90% | OVCAR-8 ovarian 99.2% | OVCAR-5 ovarian 98.3% | OVCAR-4 ovarian 98.2% | SK-OV-3 ovarian 101% | OVCAR-3 ovarian 105% | HS 578T breast 115% | NCI/ADR-RES ovarian 98% | T-47D breast 92.1% | BT-549 breast 97.8% | MDA-MB-435 melanoma 91.7% | SW-620 colon 107% | MCF7 breast 93.2% | HCT-116 colon 89.3% | HCC-2998 colon 98.7% | KM12 colon 107%

CCc1ccccc1-n1c(N)c(C#N)c(-c2ccc(N(C)C)cc2)c(C#N)c1=O
inactive: RPMI-8226 leukemia 74.7% | OVCAR-8 ovarian 101% | OVCAR-5 ovarian 97% | OVCAR-4 ovarian 99% | SK-OV-3 ovarian 107% | IGROV1 ovarian 90.8% | OVCAR-3 ovarian 97% | NCI/ADR-RES ovarian 94.8% | T-47D breast 80% | BT-549 breast 85.5% | MDA-MB-435 melanoma 100% | SW-620 colon 93% | MCF7 breast 94.9% | HCT-116 colon 94.1% | HCC-2998 colon 104% | KM12 colon 97.6%

O=S(=O)(O)c1ccc(N/N=C/c2ccccc2Cl)cc1
inactive: RPMI-8226 leukemia 98.7% | OVCAR-8 ovarian 115% | OVCAR-5 ovarian 104% | OVCAR-4 ovarian 112% | SK-OV-3 ovarian 112% | IGROV1 ovarian 101% | OVCAR-3 ovarian 119% | HS 578T breast 111% | T-47D breast 106% | MDA-MB-435 melanoma 102% | SW-620 colon 108% | MCF7 breast 99.2% | HCT-116 colon 104% | KM12 colon 116%

COc1ccc(C2CC(c3cccc(OC)c3)=NN2C(=O)c2cc(OC)c(OC)c(OC)c2)cc1 (stereo not drawn)
inactive: RPMI-8226 leukemia 15% | OVCAR-8 ovarian 43.9% | OVCAR-5 ovarian 44.5% | SK-OV-3 ovarian 33.7% | IGROV1 ovarian 27.9% | T-47D breast 29% | BT-549 breast 39.5% | SW-620 colon 22.5% | MCF7 breast 16.2% | HCT-116 colon 15.3% | KM12 colon 15.4%
active: OVCAR-3 ovarian -55.7% | HS 578T breast -13.5% | NCI/ADR-RES ovarian -30.4% | MDA-MB-435 melanoma -58.8% | HCC-2998 colon -10.3%

COc1ccc(N=C(c2ccccc2)C2C(=O)c3ccccc3C2=O)cc1
inactive: RPMI-8226 leukemia 37.2% | OVCAR-8 ovarian 83.3% | OVCAR-5 ovarian 104% | OVCAR-4 ovarian 77.3% | SK-OV-3 ovarian 108% | OVCAR-3 ovarian 82.3% | HS 578T breast 86.9% | NCI/ADR-RES ovarian 91.9% | T-47D breast 78% | BT-549 breast 74.3% | MDA-MB-435 melanoma 58.6% | SW-620 colon 71.4% | MCF7 breast 84.6% | HCT-116 colon 81.2% | HCC-2998 colon 112% | KM12 colon 100%
